# Where “and” joins values, the source holds several entries; their conditions need not be identical. Equal entries are not always repeated. Inconclusive results are not listed. Some compounds were tested as several samples or in several runs, with calls that do not always agree. Calls of active or inactive are those of the source. Unless noted, calls come from the whole dose curve; as a rule, active = well fitted curve in the direction sought with a large enough effect; inconclusive = small, poorly fitted or top-dose-only effect, or another doubt; inactive = no such curve, though single readings can be large; an effect the other way counts as inactive or inconclusive.
# How the values were obtained:
# [1] = qHTS to identify inhibitors of the type 1 interferon - major histocompatibility complex class I in skeletal muscle: primary screen against the NCATS Mechanism Interrogation Plate v5.0 (MIPE) Libary (AID 1347411); note: nearly all actives have a fitted effect of over 65% in size;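 for activity change, negative = inhibition: plate controls were vehicle for no effect and reference inhibitor for full effect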
# In short: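 Cells were genome-edited human myoblasts carrying a HiBit tag on endogenous HLA-B. They were treated with IFN-beta (4.0 ng/ml) and titrated compounds (top 46 uM) for 24 hrs before lytic HiBiT detection.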
# [2] = Primary qHTS for inhibitors of nuclear receptor binding SET domain protein 2 (NSD2) in an RCH-ACV wild type WT cells (2C) (AID 1645877); note: nearly all actives have a fitted effect of over 70% in size
# [3] = biological target: Glutathione peroxidase 1 (Homo sapiens) (UniProt P07203); assay: Primary qHTS Assay for Inhibitors of Recombinant Selenoprotein Glutathione Peroxidase 1 (GPX1) (AID 1845191); note: nearly all actives have a fitted effect of over 65% in size
# Glutathione peroxidase 1 (Homo sapiens), sequence (P07203 whole entry, looked up): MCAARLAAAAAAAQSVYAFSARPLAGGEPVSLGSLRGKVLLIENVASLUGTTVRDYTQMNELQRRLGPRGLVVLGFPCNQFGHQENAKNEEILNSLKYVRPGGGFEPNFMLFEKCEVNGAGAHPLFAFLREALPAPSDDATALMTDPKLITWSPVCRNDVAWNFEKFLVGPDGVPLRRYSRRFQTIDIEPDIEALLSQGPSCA
# In short: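 GR-coupled assay: compounds preincubated 30 min at room temperature with GPX1, then reaction started with CHP; final 10 nM GPX1, 1 mM GSH, 0.5 mM CHP, 0.5 mM NADPH, 100 nM GR, 0.01% BSA, pH 7.5 Tris buffer. NADPH fluorescence (340/450 nm) read at 0 and 15 min.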
# [4] = biological target: Phospholipid hydroperoxide glutathione peroxidase GPX4 (Homo sapiens) (UniProt P36969); assay: Primary qHTS Assay for Inhibitors of Recombinant Selenoprotein Glutathione Peroxidase 4 (GPX4) (AID 1845192); conditions: outcome: dose series up to 50 µM unless noted; note: nearly all actives have a fitted effect of over 65% in size; for activity change, negative = inhibition: % is set by controls: 0 for no effect and ±100 for the full control effect
# Phospholipid hydroperoxide glutathione peroxidase GPX4 (Homo sapiens), sequence (P36969 whole entry, looked up): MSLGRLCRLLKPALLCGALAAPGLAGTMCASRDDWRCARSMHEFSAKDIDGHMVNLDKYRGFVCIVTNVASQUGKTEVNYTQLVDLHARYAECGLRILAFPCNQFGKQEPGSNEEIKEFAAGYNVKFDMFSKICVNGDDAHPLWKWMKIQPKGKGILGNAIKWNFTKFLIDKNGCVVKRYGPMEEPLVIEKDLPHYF
# In short: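 GR-coupled assay: recombinant GPX4 preincubated 30 min with compound at room temperature; final 200 nM GPX4, 1 mM GSH, 0.5 mM cumene hydroperoxide, 0.5 mM NADPH, 100 nM GR, 0.01% BSA, pH 7.5 Tris. NADPH fluorescence (340/450 nm) read at 0 and 15 min.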
# [5] = qHTS drug screen for cell cycle checkpoint inhibitors in PARPi-resistant BRCA-mutant ovarian cancer cell lines. (AID 1963452; calls by dose curve); conditions: PEO1/OlaR viability, CellTiter-Glo luminescence, 96 h; for Z-AUC: stronger effect = lower value
# In short: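 PEO1, PEO4 and PEO1/OlaR ovarian cancer cells, 600 per well, exposed 96 h at 37C to a dilution series. Viability read by CellTiter-Glo luminescence, normalized to DMSO and empty wells; activity summarized as Z-AUC.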
# [6] = Primary qHTS for inhibitors of nuclear receptor binding SET domain protein 2 (NSD2) in an isogenic RCH-ACV NSD2 p.E1099K mutant (9B) (AID 1645876); note: nearly all actives have a fitted effect of over 70% in size
# [7] = qHTS assay to identify inhibitors of the type 1 interferon - major histocompatibility complex class I in skeletal muscle: Counter screen cell viability and HiBit confirmation (AID 1347412); conditions: iHSKM muscle cells + IFN-b, HiBiT or CellTiter-Glo, 24 h; for Potency: HiBiT; for activity change, negative = inhibition: % is set by controls: 0 for no effect and ±100 for the full control effect; for all read-outs here: nearly all actives have a fitted effect of over 60% in size
# In short: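 After 24 h with human IFN-beta (4 ng/ml) and compound titrations (top 46 uM final, 1:3, 12 points), HLA-B HiBit myoblasts were lysed for either Nano-Glo HiBiT luminescence or CellTiter Glo viability on paired plates.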
# [8] = measured here: PEO1 parental Z-AUC
# Potency is the fitted concentration of half-maximal effect.
Molecule,Potency [1],Potency [2],Potency [3],Potency [4],Z-AUC [5],"Z-AUC [5, 8]",Z-AUC ([5]; measured here: PEO4 Z-AUC),Potency [6],Potency [5],Potency [7],"activity change, negative = inhibition ([7]; Viability, at 45.9 µM (top of the series))"
CCOc1ccc(-n2c([C@@H](C)N(Cc3cccnc3)C(=O)Cc3ccc(F)c(C(F)(F)F)c3)nc3ncccc3c2=O)cc1,inactive,18.6 µM (active),inactive,inactive,1.64 (inactive),1.42,1.34,–,–,–,–
CN[C@@H](C)C(=O)N[C@H](C(=O)N1CCC[C@H]1C(=O)Nc1snnc1-c1ccccc1)C1CCCCC1,inactive,–,inactive,inactive,–,–,–,–,–,–,–
CC(C)(CO)n1cc(C(=O)c2cncc(NC(=O)Cc3ccc(Cl)cn3)c2)c2cnc(N)nc21,inactive,inactive,inactive,inactive,-0.173 (inactive),0.879,0.771,–,–,–,–
CCCN(CCC)C(=O)C1=Cc2ccc(-c3ccc(C(=O)N4CCCC4)cc3)cc2N=C(N)C1,inactive,18.6 µM (active),–,–,0.263 (inactive),-0.15,-0.0193,–,–,–,–
C[C@H]1CN(C2COC2)CCN1c1ccc(Nc2cc(-c3ccnc(N4CCn5c(cc6c5CC(C)(C)C6)C4=O)c3CO)cn(C)c2=O)nc1,inactive,–,inactive,inactive,-0.103 (inactive),0.727,0.518,–,–,–,–
Nc1ncc(C(=O)NC2CN(C(=O)C3CC3)C2)c2ccc(-c3cccc(F)c3)nc12,inactive,–,inactive,inactive,1.21 (inactive),0.799,0.359,–,–,–,–
COc1cc(-c2cn(C)c(=O)c3cnccc23)c(OC)cc1CN(C)C,inactive,8.33 µM (active),inactive,inactive,-0.443 (inactive),-0.655,-0.662,–,–,–,–
CN(CCOc1ccc(-c2ccc3c(c2)OCO3)cc1C(C)(C)C)CC(=O)O,inactive,20.9 µM (active),inactive,inactive,0.446 (inactive),1.02,1.29,–,–,–,–
NS(=O)(=O)c1ccc(NC(=S)N2CCN(C/C=C/c3ccccc3)CC2)cc1,inactive,–,inactive,inactive,0.177 (inactive),-0.364,-0.0827,–,–,–,–
Ac-PHSCN-NH2,inactive,23.5 µM (active),inactive,inactive,-0.465 (inactive),0.449,0.654,–,–,–,–
O=C(Nc1cnccc1Cl)N1CCN(Cc2ccc3c(c2)OC(F)(F)O3)CC1,inactive,–,inactive,inactive,–,–,–,–,–,–,–
CC(=O)[C@]1(N)Cc2c(O)c3c(c(O)c2[C@@H](O[C@H]2C[C@H](O)[C@H](O)CO2)C1)C(=O)c1ccccc1C3=O,inactive,23.5 µM (active),inactive,inactive,-0.249 (inactive),-0.44,-0.284,–,–,–,–
C=CC(=O)N[C@H]1CCOC[C@H]1Nc1ncc2cc(-c3c(Cl)c(OC)cc(OC)c3Cl)ccc2n1,inactive,–,inactive,inactive,1.21 (inactive),0.408,0.57,–,–,–,–
Nc1cc(COc2c(Cl)cc(C[C@H](N)C(=O)O)cc2Cl)c2oc(-c3ccccc3)nc2c1,inactive,–,inactive,inactive,-1.13 (inactive),-0.255,-0.878,–,–,–,–
COc1cc(-c2cn(C)c(=O)c3cnccc23)cc(OC)c1CN(C)C,inactive,–,inactive,inactive,1.5 (inactive),0.545,0.614,–,–,–,–
C=C1/C(=C/C=C2\CCCC3(C)[C@@H]([C@H](C)/C=C/C=C/C(O)(CC)CC)CC[C@@H]23)C[C@@H](O)C[C@@H]1O (stereo not given in full),inactive,18.6 µM (active),inactive,inactive and 15.8 µM (active),-0.128 (inactive),-0.195,-0.444,–,–,–,–
Cc1cc(C)c2c(c1)[C@@H](N(Cc1cc(C(F)(F)F)cc(C(F)(F)F)c1)c1nnn(C)n1)CCCN2CC1CCC(C(=O)O)CC1 (stereo not given in full),inactive,–,–,–,0.561 (inactive),1.04,0.634,inactive,–,–,–
CNS(=O)(=O)Nc1nccc(Cc2c(C)c3ccc(Oc4ncccn4)cc3oc2=O)c1F,inactive,–,inactive,inactive,–,-1.08,-1.84,–,2.75 µM (active),–,–
CC(C)(c1ccc(OCC(O)CO)cc1)c1ccc(OCC(O)CCl)cc1 (stereo not given),inactive,–,inactive,inactive,1.33 (inactive),0.733,1.22,–,–,–,–
OCCOc1ccc(/C(=C(/CCCl)c2ccccc2)c2ccccc2)cc1,inactive,–,inactive,inactive,-0.111 (inactive),0.225,0.557,–,–,–,–
COc1ccc(S(=O)(=O)NCc2ccc(C(=O)NCCc3ccc(Cl)cn3)cc2)cc1,inactive,–,inactive,inactive,-2 (inactive),-0.947,-0.745,–,–,–,–
C=CC(=O)N1CC(N2CCN(C(=O)CNc3cc(C4(C)CC4)c(Cl)cc3O)CC2)C1,inactive,–,inactive,inactive,-0.243 (inactive),-0.485,-0.295,23.5 µM (active),–,–,–
Cc1[nH]nc2ncc(C(=O)N3CCC[C@H]3c3ccc(Cl)cc3)cc12,inactive,0.296 µM (active),inactive,inactive,-0.0587 (inactive),0.0336,-0.0502,–,–,–,–

Molecule,Potency [1],Potency [2],Potency [3],Potency [4],Z-AUC [5],"Z-AUC [5, 8]",Z-AUC ([5]; measured here: PEO4 Z-AUC),Potency [6],Potency [5],Potency [7],"activity change, negative = inhibition ([7]; Viability, at 45.9 µM (top of the series))"
C[C@@H](O)[C@@H](C)Oc1nc(Nc2ccc(S(=N)(=O)C3CC3)cc2)ncc1C(F)(F)F (stereo not given in full),20.8 µM (active),–,inactive,inactive,-1.04 (inactive),-0.0707,-0.563,–,–,–,–
N[C@@H]1CN(c2c(F)cc3c(=O)c(C(=O)O)cn([C@@H]4C[C@@H]4F)c3c2Cl)CC12CC2,inactive,inactive,inactive,–,0.751 (inactive),0.374,0.877,–,–,–,–
COC(=O)C1=C(C)NC(c2ncc(F)cc2F)=N[C@@H]1c1ccc(F)cc1Cl,16.5 µM (active),18.6 µM (active),inactive,inactive,1.3 (inactive),1.02,0.861,–,–,–,–
C/C=C(/C)C(=O)O[C@H]1C(C)=CC23C(=O)C(C=C(CO)[C@@H](O)[C@]12O)[C@H]1[C@@H](C[C@H]3C)C1(C)C (stereo not given in full),inactive,–,inactive,inactive,-0.0624 (inactive),-0.301,-0.581,–,–,–,–
Nc1nc(N)c2nc(-c3cccc(Cl)c3)c(N)nc2n1,inactive,–,4.09 µM (active),–,-0.747 (inactive),-0.162,-0.371,1.05 µM (active),–,–,–
CC1(C)SCCN(S(=O)(=O)c2ccc(OCC#CCO)cc2)[C@H]1C(=O)NO,inactive,–,inactive,inactive,0.823 (inactive),0.238,0.33,–,–,–,–
CS(=O)(=O)c1ccc([C@@H](CC2CCCC2)C(=O)Nc2nccs2)cc1,inactive,–,inactive,inactive,0.78 (inactive),0.607,0.595,–,–,–,–
O=C(O)/C(S)=C/c1ccc(I)cc1,inactive,–,inactive,–,0.452 (inactive),0.731,0.789,inactive,–,–,–
CO[C@H]1/C=C/O[C@@]2(C)Oc3c(C)c(O)c4c(O)c(c(/C=N\N5CCN(C6CCCC6)CC5)c(O)c4c3C2=O)NC(=O)/C(C)=C\C=C\[C@H](C)[C@H](O)[C@@H](C)[C@@H](O)[C@@H](C)[C@H](OC(C)=O)[C@@H]1C,18.6 µM (active),20.9 µM (active),inactive,–,-0.749 (inactive),-0.895,-0.603,–,–,–,–
CCOC(=N)c1nc2ccc3ncnc(Nc4cc(F)c(F)cc4Cl)c3c2s1,inactive,–,inactive,inactive,-1.14 (inactive),-1.11,-1.07,inactive,–,–,–
Nc1cccc2c1CN([C@H]1CCC(=O)NC1=O)C2=O,inactive,–,inactive,inactive,0.0993 (inactive),0.928,1.07,–,–,–,–
CCC(=O)OCC(=O)C1(OC(=O)CC)C(C)CC2C3CCC4=CC(=O)C=CC4(C)C3(F)C(O)CC21C (stereo not given),inactive,–,inactive,inactive,0.365 (inactive),0.623,-0.145,–,–,–,–
C=CC(=O)N1C[C@H](Nc2ncnc3[nH]ccc23)CC[C@@H]1C,inactive,inactive,–,inactive,-0.649 (inactive),-0.501,-0.666,–,–,–,–
O=C(Cc1ccccc1)Nc1nnc(CCSCCc2nnc(NC(=O)Cc3ccccc3)s2)s1,inactive,–,inactive,inactive,1.43 (inactive),1.23,1.41,–,–,–,–
Cc1ccc(NC(=O)[C@H]2CCCN(C(=O)c3c(C)cccc3F)[C@H]2c2ccc(NC3CCCC3)cc2)cc1C(F)(F)F,inactive,inactive,inactive,–,-0.612 (inactive),0.0404,-0.339,–,–,–,–
Fc1ccc(-c2csc3ncnc(NCc4ccc5c(c4)OCO5)c23)cc1,inactive,–,inactive,inactive,0.367 (inactive),0.157,0.314,8.33 µM (active),–,–,–
CC(C)OC(=O)[C@H](C)N[P@](=O)(OC[C@H]1O[C@@H](n2ccc(=O)[nH]c2=O)[C@](C)(F)[C@@H]1O)Oc1ccccc1,inactive,–,inactive,inactive,-0.0429 (inactive),0.659,0.765,–,–,–,–
C=CC(=O)Nc1cc(N2CCN(CC)CC2)ccc1Nc1cc(N(C)C(=O)Nc2c(Cl)c(OC)cc(OC)c2Cl)ncn1,inactive,–,–,inactive,1.02 (inactive),0.686,0.736,–,–,–,–
CC[C@H]1CN2CCc3cc(OC)c(OC)cc3C2C[C@@H]1CC1NCCc2cc(OC)c(OC)cc21 (stereo not given in full),–,–,–,–,–,–,–,–,–,0.279 µM (active),–
CN1C[C@@H]2c3ccccc3Oc3ccc(Cl)cc3[C@H]2C1,inactive,–,–,inactive,1.28 (inactive),1.52,1.41,–,–,–,–
Cc1nc(C)c(CN2CCN(C(c3ccc(F)cc3)c3ccc(F)cc3)CC2)nc1C,inactive,–,inactive,inactive,-0.108 (inactive),0.777,1.05,–,–,–,–
Cc1ncsc1-c1ccc([C@H](C)NC(=O)[C@@H]2C[C@@H](O)CN2C(=O)[C@@H](NC(=O)COCCCOCCNC(=O)C[C@@H]2N=C(c3ccc(Cl)cc3)c3c(sc(C)c3C)-n3c(C)nnc32)C(C)(C)C)cc1,–,0.0186 µM (active),inactive,inactive,-2.25 (inactive),-2.46,-2.23,0.0148 µM (active),–,0.394 µM (active),-12.4% (inactive)

# Reference: PubChem BioAssay (NCATS)
